# PubChem BioAssay
# Calls of active or inactive are those of the source.
# Tests used:
# [1] = E. coli DRC41 culture turbidity changes, primary screen, E. coli filamentation inducer project, strain DRC41, OD650, 48 h (AID 1152);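 note: E. coli MC1000 strain DRC41 lacking acrAB efflux pump and sulA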; details: E. coli DRC41 (acrAB sulA), higher = more signal, called active from +8 up or from −8 down
# [2] = small-molecule binders of probe aLefty1, primary screen, biochemical, small-molecule microarray, 635/667 nm fluorescence (AID 1153); details: higher = more signal;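 note: score merges spot fluorescence with signal-to-noise ratio from the scanned slide images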
# [3] = PSAC antagonists in infected red cells, primary screen, cell-based, P. falciparum Indochina, OD700, 1 h (AID 1154); details: P. falciparum Indochina infected RBC osmotic lysis, higher = more signal, called active from +8 up or from −8 down
# [4] = PSAC antagonists in infected red cells, primary screen, cell-based, P. falciparum Indochina, OD700, 2 h (AID 1155);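 note: lysis reports solute entry through the parasite surface anion channel PSAC; channel blockers reduce lysis of infected cells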; details: P. falciparum Indochina infected erythrocytes, osmotic lysis OD700; higher = more signal, called active from +8 up or from −8 down
# [5] = osmotic lysis modulators in infected erythrocytes, primary screen, PSAC antagonist project, cell-based, P. falciparum Indochina, OD700, 3 h (AID 1156); details: higher = more signal, called active from +8 up or from −8 down
# [6] = PSAC antagonists in infected red cells, primary screen, cell-based, P. falciparum Indochina, OD700, 18 h (AID 1157); details: P. falciparum Indochina infected erythrocytes, osmotic lysis OD700, 18 h; higher = more signal, called active from +8 up or from −8 down
# [7] = modulators of S6 phosphorylation in cells, primary screen, cell-based, A549, cytoblot, luminescence, serum-stimulated (AID 1158); details: A549 phospho-S6 cytoblot, 5 h, higher = more signal;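 note: serum-stimulated A549 lung adenocarcinoma cells; signal is phosphorylated S6 detected by cytoblot immunostaining with HRP secondary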
# [8] = biological target: NADPH oxidase 2 (Homo sapiens) (UniProt P04839); experiment: NOX2-dependent H2O2 signal modulators, primary screen, NOX inhibitor project, cell-based, HEK293-NOX2, PMA-stimulated, Amplex Red fluorescence (AID 1159); details: 45 min, higher = more signal, called active from +8 up or from −8 down; note: test concentration not given here
# Sequence of NADPH oxidase 2 (Homo sapiens) (P04839 whole entry, looked up): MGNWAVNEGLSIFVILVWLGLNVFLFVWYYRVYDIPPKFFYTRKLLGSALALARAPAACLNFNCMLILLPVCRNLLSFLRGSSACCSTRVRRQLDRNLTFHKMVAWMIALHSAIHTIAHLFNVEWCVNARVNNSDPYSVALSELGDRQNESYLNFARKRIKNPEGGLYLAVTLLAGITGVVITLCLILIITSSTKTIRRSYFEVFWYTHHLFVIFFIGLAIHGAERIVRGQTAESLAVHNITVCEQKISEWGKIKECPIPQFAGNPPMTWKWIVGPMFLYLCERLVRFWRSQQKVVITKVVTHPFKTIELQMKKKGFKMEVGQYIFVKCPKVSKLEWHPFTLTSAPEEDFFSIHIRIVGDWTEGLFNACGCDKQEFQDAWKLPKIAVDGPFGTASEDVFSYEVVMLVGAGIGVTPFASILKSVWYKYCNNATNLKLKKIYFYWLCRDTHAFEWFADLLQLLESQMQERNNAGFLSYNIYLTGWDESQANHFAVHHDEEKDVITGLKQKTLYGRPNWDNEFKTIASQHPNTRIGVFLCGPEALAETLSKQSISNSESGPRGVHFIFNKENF
# [9] = biological target: NADPH oxidase 4 (Homo sapiens) (UniProt Q9NPH5); experiment: NOX4-dependent H2O2 signal modulators, primary screen, NOX inhibitor project, cell-based, HEK293-NOX4, tetracycline-induced, Amplex Red fluorescence (AID 1160); details: 45 min, higher = more signal, called active from +8 up or from −8 down
# Sequence of NADPH oxidase 4 (Homo sapiens) (Q9NPH5 whole entry, looked up): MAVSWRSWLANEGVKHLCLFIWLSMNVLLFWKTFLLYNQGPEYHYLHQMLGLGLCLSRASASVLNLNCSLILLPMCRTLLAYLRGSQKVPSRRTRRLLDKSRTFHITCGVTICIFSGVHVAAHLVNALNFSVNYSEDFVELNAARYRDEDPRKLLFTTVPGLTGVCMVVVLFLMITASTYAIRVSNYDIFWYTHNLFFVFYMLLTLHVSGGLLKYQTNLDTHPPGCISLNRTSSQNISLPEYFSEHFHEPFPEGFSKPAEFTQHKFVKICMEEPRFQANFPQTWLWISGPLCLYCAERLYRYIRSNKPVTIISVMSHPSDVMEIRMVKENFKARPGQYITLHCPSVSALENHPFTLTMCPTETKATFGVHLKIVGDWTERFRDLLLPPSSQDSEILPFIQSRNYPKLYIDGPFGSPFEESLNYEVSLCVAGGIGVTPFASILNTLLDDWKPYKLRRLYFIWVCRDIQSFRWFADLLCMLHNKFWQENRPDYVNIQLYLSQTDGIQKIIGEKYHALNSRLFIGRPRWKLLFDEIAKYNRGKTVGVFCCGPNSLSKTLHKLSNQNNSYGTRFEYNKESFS
# [10] = biological target: NADPH oxidase 5 (Homo sapiens) (UniProt Q96PH1); experiment: NOX5-dependent H2O2 signal modulators, primary screen, NOX inhibitor project, cell-based, HEK293-NOX5, Amplex Red fluorescence (AID 1161); details: HEK293-NOX5, ionomycin, 45 min, higher = more signal
# Sequence of NADPH oxidase 5 (Homo sapiens) (Q96PH1 whole entry, looked up): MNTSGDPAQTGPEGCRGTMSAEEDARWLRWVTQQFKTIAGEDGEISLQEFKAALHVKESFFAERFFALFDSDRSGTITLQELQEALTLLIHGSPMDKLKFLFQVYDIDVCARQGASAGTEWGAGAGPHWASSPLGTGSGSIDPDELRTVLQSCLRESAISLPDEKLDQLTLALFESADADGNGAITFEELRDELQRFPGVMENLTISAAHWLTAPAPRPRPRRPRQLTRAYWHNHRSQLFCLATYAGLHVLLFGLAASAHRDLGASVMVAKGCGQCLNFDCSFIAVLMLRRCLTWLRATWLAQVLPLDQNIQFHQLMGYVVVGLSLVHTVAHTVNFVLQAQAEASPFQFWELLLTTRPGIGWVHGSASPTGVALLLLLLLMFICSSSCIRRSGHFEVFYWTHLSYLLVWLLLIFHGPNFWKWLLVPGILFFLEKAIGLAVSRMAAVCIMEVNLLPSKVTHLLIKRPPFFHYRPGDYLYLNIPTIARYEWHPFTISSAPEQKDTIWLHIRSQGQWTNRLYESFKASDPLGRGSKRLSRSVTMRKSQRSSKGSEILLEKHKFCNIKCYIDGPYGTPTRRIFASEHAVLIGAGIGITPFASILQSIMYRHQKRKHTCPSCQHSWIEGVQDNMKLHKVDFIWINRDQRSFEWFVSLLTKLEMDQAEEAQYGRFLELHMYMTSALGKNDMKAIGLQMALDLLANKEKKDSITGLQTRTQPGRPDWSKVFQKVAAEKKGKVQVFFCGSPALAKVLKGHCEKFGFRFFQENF
SMILES,z-score [1],composite z-score [2],z-score [3],z-score [4],z-score [5],z-score [6],z-score [7],z-score [8],z-score [9],z-score [10]
CCCC[C@@H]1C[C@H]1[C@@H](NC(=O)c1ccco1)c1ccccc1,-2.76 (inactive),-0.168,4.64 (inactive),1.16 (inactive),0.747 (inactive),0.545 (inactive),-0.446,-1.42 (inactive),-2.53 (inactive),0.195
CC(C)N1C(=O)c2ccccc2[C@](C)(C(=O)NCCCN(C)C)[C@@H]1c1ccc(CO)cc1,0.0259 (inactive),0.0201,2.5 (inactive),0.347 (inactive),0.766 (inactive),0.4 (inactive),0.564,0.288 (inactive),0.893 (inactive),1.15
COCCOC(=O)N1C(=O)[C@@]2(c3cc(C#CCC(C(=O)OC)C(=O)OC)ccc31)[C@H](c1ccc(OCCO)cc1)N1[C@H](c3ccccc3)[C@H](c3ccccc3)OC(=O)[C@H]1[C@@H]2C(=O)NC[C@H](O)c1ccccc1,0.588 (inactive),-0.0533,3.79 (inactive),1.54 (inactive),1.69 (inactive),1.17 (inactive),0.22,1.53 (inactive),1.26 (inactive),1.17
C[C@H]1C2[C@H](Cc3ccccc3)NC(=O)[C@]23C(=O)N[C@H](Cc2ccccc2)C(=O)N[C@H](Cc2ccccc2)C(=O)NC/C=C/CCC/C=C/C3[C@@H]2O[C@]12C (stereo not given in full),0.655 (inactive),-0.19,1.75 (inactive),0.452 (inactive),0.601 (inactive),0.794 (inactive),0.282,0.563 (inactive),-0.312 (inactive),0.875
COCCOC(=O)N1C(=O)[C@@]2(c3cc(C#CCCO)ccc31)[C@H](C(=O)NC[C@H](O)c1ccccc1)[C@H]1C(=O)O[C@H](c3ccccc3)[C@H](c3ccccc3)N1[C@@H]2c1ccc(OCCO)cc1,1.96 (inactive),-0.0276,3.45 (inactive),1.02 (inactive),-0.431 (inactive),0.212 (inactive),0.568,1.75 (inactive),1.13 (inactive),-0.0265
COCCOC(=O)N1C(=O)[C@@]2(c3cc(C#CCC(C(=O)OC)C(=O)OC)ccc31)[C@H](c1ccccc1OCCO)N1[C@H](c3ccccc3)[C@H](c3ccccc3)OC(=O)[C@H]1[C@@H]2C(=O)Nc1nc2ccccc2s1,4.44 (inactive),0.437,11.7 (active),1.48 (inactive),0.444 (inactive),-0.734 (inactive),3.72,1.18 (inactive),1.19 (inactive),-0.494
C=CCC(OC(C)=O)[C@@H]1[C@@H](N(Cc2cc3ccccc3o2)C(=O)c2ccc(C)cc2)c2cc(OCCCO)ccc2N1C(=O)c1ccc(-c2ccccc2)cc1 (stereo not given in full),1.33 (inactive),-0.519,1.8 (inactive),0.345 (inactive),-1.06 (inactive),0.115 (inactive),4.08,-1.59 (inactive),0.768 (inactive),2.25
O=P(NCC1(CC2(c3ccccc3)CO2)CC1)(c1ccccc1)c1ccccc1 (stereo not given),-0.569 (inactive),0.315,0.0174 (inactive),-0.505 (inactive),0.424 (inactive),0.297 (inactive),-0.242,-0.024 (inactive),0.266 (inactive),-2.9
COCCOC(=O)N1C(=O)[C@@]2(c3ccccc31)[C@H](c1ccc(O)cc1)N1[C@H](c3ccccc3)[C@H](c3ccccc3)OC(=O)[C@H]1[C@@H]2C(N)=O,0.0672 (inactive),-0.379,2 (inactive),1.18 (inactive),1.34 (inactive),0.44 (inactive),-0.0639,-0.198 (inactive),-0.747 (inactive),-0.0275
C[N+](C)(C)CCCC[C@@H]1NC(=O)[C@@H]2C[C@H](C(=O)NCCCCCCNC(=O)CS)[C@H](c3cccc(OCCO)c3)N2C1=O,-0.0169 (inactive),-0.012,5.87 (inactive),1.39 (inactive),-0.293 (inactive),0.644 (inactive),0.133,1.85 (inactive),1.12 (inactive),1.45
C=C(C(=O)CC[C@@H](OC(=O)c1cccnc1)c1ccc(CO)o1)C(C)C,-0.766 (inactive),0.329,1.42 (inactive),0.0559 (inactive),0.375 (inactive),0.209 (inactive),-0.211,1.22 (inactive),-0.133 (inactive),0.337
CCCNC(=O)[C@@]1(C)c2ccccc2C(=O)N(Cc2cc(C(F)(F)F)cc(C(F)(F)F)c2)[C@H]1c1ccc(CO)cc1,-0.253 (inactive),-0.0711,4.6 (inactive),-0.305 (inactive),1.97 (inactive),-0.754 (inactive),1.49,-1.98 (inactive),-3.17 (inactive),-3.73
C=CCC(OC(C)=O)[C@@H]1[C@@H](N(Cc2cc3ccccc3o2)C(=O)c2cccc3ccccc23)c2cc(OCCCO)ccc2N1C(=O)Cc1ccc2ccccc2c1 (stereo not given in full),-0.288 (inactive),-0.0547,2.06 (inactive),0.231 (inactive),-0.336 (inactive),0.332 (inactive),0.778,0.39 (inactive),-1.46 (inactive),-2.19
COc1c(C)cc(-c2cc3c(c(-c4ccccc4)n2)[Si](C(C)C)(C(C)C)O[C@H]3c2ccccc2)cc1C,-1.11 (inactive),0.176,0.481 (inactive),-0.129 (inactive),-0.561 (inactive),0.284 (inactive),0.291,-1.36 (inactive),0.788 (inactive),-0.334
CCN(CC)c1ccc(N2CC=CC34O[C@@H]5/C=C\CCCOC(=O)C5[C@H]3C(=O)N(CCCO)[C@@H]4C2=O)cc1 (stereo not given in full),-0.522 (inactive),0.235,1.78 (inactive),0.225 (inactive),-0.462 (inactive),0.308 (inactive),-0.219,0.024 (inactive),0.558 (inactive),0.931
COc1ccc(C#Cc2ccc3c(c2)[C@]2(C(=O)N3)[C@H](C(=O)N3CCc4cc(OC)c(OC)cc4C3)[C@H]3C(=O)O[C@H](c4ccccc4)[C@H](c4ccccc4)N3[C@@H]2c2ccc(OCCO)cc2)cc1,1.82 (inactive),0.423,5.73 (inactive),2.37 (inactive),0.279 (inactive),1.42 (inactive),0.0867,0.0908 (inactive),0.246 (inactive),0.115
CC(C)C[C@@H]1NC(=O)[C@@H]2C[C@H](C(=O)NCCCCN(C)C)[C@H](c3ccc(O)cc3)N2C1=O,-0.0654 (inactive),-0.0655,-0.202 (inactive),-0.241 (inactive),-0.689 (inactive),-0.189 (inactive),0.0488,-0.298 (inactive),0.167 (inactive),0.21
